What was measured:
Conditions in all cases: Compound Concentration (nM):1000
PRKG1 = test system: PRKG1
PRKG2 = test system: PRKG2
PRKR = test system: T1, PRKR
T1 construct: gene EIF2AK2

PRKX = test system: PRKX
PRP4 = test system: T2, PRP4
T2 construct: gene PRPF4B

PYK2 = test system: T3, PYK2
T3 construct: gene PTK2B

QSK = test system: T4, QSK
T4 construct: gene KIAA0999

RAF1 = test system: RAF1
RET(M918T) = test system: RET(M918T)
RET(V804L) = test system: RET(V804L)
RET(V804M) = test system: RET(V804M)
RET = test system: RET
RIOK1 = test system: RIOK1
RIOK2 = test system: RIOK2
RIOK3 = test system: RIOK3
RIPK1 = test system: RIPK1
RIPK2 = test system: RIPK2
RIPK4 = test system: RIPK4
RIPK5 = test system: T5, RIPK5
T5 construct: gene DSTYK

ROCK1 = test system: ROCK1
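Further: KINOMEscan scanMAX binding as percent activity remaining versus control; lower means stronger binding.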

Compound | Percent Control (PRKG1) [%] | Percent Control (PRKG2) [%] | Percent Control (PRKR) [%] | Percent Control (PRKX) [%] | Percent Control (PRP4) [%] | Percent Control (PYK2) [%] | Percent Control (QSK) [%] | Percent Control (RAF1) [%] | Percent Control (RET(M918T)) [%] | Percent Control (RET(V804L)) [%] | Percent Control (RET(V804M)) [%] | Percent Control (RET) [%] | Percent Control (RIOK1) [%] | Percent Control (RIOK2) [%] | Percent Control (RIOK3) [%] | Percent Control (RIPK1) [%] | Percent Control (RIPK2) [%] | Percent Control (RIPK4) [%] | Percent Control (RIPK5) [%] | Percent Control (ROCK1) [%]
CCS(=O)(=O)c1ccc(OC)c(Nc2ncc(-c3cccc(OC)c3)o2)c1 [GW580509X] | 100 | 100 | 85 | 100 | 82 | 100 | 100 | 100 | 50 | 78 | 75 | 55 | 100 | 82 | 98 | 100 | 88 | 90 | 91 | 100
CCS(=O)(=O)c1ccc(OC)c(Nc2ncc(-c3cccc(F)c3)o2)c1 [GW621970X] | 100 | 100 | 76 | 100 | 100 | 100 | 99 | 100 | 52 | 84 | 100 | 67 | 94 | 71 | 100 | 85 | 57 | 100 | 100 | 96
COc1ccc2[nH]c3c4[nH]c5ccc(OC)cc5c4c4c(c3c2c1)C(=O)NC4=O [GW296115X] | 74 | 0.9 | 100 | 23 | 97 | 68 | 56 | 100 | 21 | 4.2 | 21 | 41 | 58 | 89 | 100 | 90 | 60 | 83 | 27 | 72
COc1cc2ncn(-c3cc(O[C@H](C)c4ccccc4Cl)c(C(N)=O)s3)c2cc1OC [GSK237701A] | 100 | 92 | 82 | 97 | 61 | 62 | 97 | 73 | 51 | 56 | 77 | 54 | 26 | 100 | 19 | 61 | 100 | 87 | 84 | 69
CN(C)CCNC(=O)Nc1ccc(N(C)c2ccnc(Nc3ccc(CS(C)(=O)=O)cc3)n2)cc1.Cl [GW830900A] | 100 | 95 | 100 | 90 | 100 | 57 | 87 | 100 | 79 | 88 | 86 | 60 | 9.5 | 90 | 17 | 99 | 94 | 60 | 32 | 9.4
CCn1c(-c2nonc2N)nc2c(C#CC(C)(C)O)nc(OCCNC)cc21.Cl [GSK949675] | 34 | 0.5 | 94 | 7.9 | 90 | 100 | 99 | 100 | 73 | 88 | 100 | 96 | 100 | 91 | 100 | 100 | 100 | 100 | 99 | 57
COc1ccc2c(-c3ccnc(Nc4cccc(OC(F)(F)F)c4)n3)cnn2n1 [GW810372X] | 82 | 97 | 75 | 100 | 100 | 96 | 95 | 100 | 100 | 100 | 100 | 100 | 42 | 29 | 51 | 100 | 100 | 77 | 100 | 100
CC1=C(C(=O)Nc2ccc3[nH]ncc3c2)C(c2ccc(Cl)c(Cl)c2)CC(=O)N1 (centres unmarked) [GSK299115A] | 45 | 67 | 79 | 25 | 74 | 79 | 92 | 100 | 74 | 75 | 89 | 76 | 99 | 100 | 86 | 77 | 72 | 78 | 99 | 0
COc1cc2ncnc(Nc3ccc4c(cnn4Cc4ccccc4)c3)c2cc1OC.Cl [GW282449A] | 93 | 100 | 89 | 100 | 100 | 100 | 100 | 100 | 90 | 100 | 100 | 75 | 97 | 88 | 100 | 100 | 27 | 100 | 71 | 94
COc1cc(C=NNc2ncnc3c2cnn3-c2ccccc2)ccc1O [GW513184X] | 100 | 100 | 76 | 100 | 100 | 100 | 100 | 100 | 18 | 90 | 100 | 44 | 32 | 45 | 16 | 96 | 50 | 9.1 | 90 | 97
